Source: PubChem BioAssay (EPA / NIEHS)
Inconclusive results are not listed. Active and inactive are the calls of the source. Rule for the calls: active = hit-call score of the fitted dose curve at least 0.9, where 1 is the maximum; inconclusive = response in the unintended direction; inactive = score below 0.9.

What was measured:
[1] = ACEA_AR_agonist_AUC_viability: ACEA Biosciences xCELLigence Real-Time Cell Analysis on Androgen Receptor Agonism for Viability (AID 2283775);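 for AC50: viability read 80 hours after compound addition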
How it was run: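 Read-out is area under the impedance curve at 80 h post-dose in 22Rv1 cells, with DMSO as baseline and signal loss taken as reduced viability. Compounds ran in duplicate from 100 uM final.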

[2] = ACEA_AR_antagonist_AUC_viability: ACEA Biosciences xCELLigence Real-Time Cell Analysis on Androgen Receptor Antagonism for Viability (AID 2283776);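 note: 22Rv1 human prostate cancer cells growing on impedance electrode plates; area under impedance growth curve at 80 h after dosing as viability; hits lower the growth signal relative to DMSO meaning cytotoxicity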
How it was run: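 Viability endpoint from label-free cell-index monitoring: 22Rv1 cultures treated with an eight-point 1:4 dilution series starting at 100 uM final, AUC at 80 h fitted against DMSO.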

[3] = ACEA_ER_AUC_viability: ACEA Biosciences xCELLigence Real-Time Cell Analysis on Estrogen Receptor Agonism for Viability (AID 2283782);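 note: continuous compound exposure with impedance area under curve over 80 h; hit means loss of impedance signal meaning reduced cell growth or viability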
How it was run: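 T-47D; phenol red-free RPMI1640 + 10% CS-FBS; 8 conc., 1:4 serial, max 100 uM final, ≤0.5% DMSO; n = 2; continuous exposure; impedance monitored to 80 h post-dose; AUC vs DMSO.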

[4] = target: AR (gene 367) (UniProt P10275); experiment: ACEA_AR_agonist_80hr: ACEA Biosciences xCELLigence Real-Time Cell Analysis on Androgen Receptor Agonism for Proliferation (AID 2283783);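 note: hits increase impedance growth signal above DMSO baseline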
AR (gene 367), sequence (P10275 whole entry, looked up): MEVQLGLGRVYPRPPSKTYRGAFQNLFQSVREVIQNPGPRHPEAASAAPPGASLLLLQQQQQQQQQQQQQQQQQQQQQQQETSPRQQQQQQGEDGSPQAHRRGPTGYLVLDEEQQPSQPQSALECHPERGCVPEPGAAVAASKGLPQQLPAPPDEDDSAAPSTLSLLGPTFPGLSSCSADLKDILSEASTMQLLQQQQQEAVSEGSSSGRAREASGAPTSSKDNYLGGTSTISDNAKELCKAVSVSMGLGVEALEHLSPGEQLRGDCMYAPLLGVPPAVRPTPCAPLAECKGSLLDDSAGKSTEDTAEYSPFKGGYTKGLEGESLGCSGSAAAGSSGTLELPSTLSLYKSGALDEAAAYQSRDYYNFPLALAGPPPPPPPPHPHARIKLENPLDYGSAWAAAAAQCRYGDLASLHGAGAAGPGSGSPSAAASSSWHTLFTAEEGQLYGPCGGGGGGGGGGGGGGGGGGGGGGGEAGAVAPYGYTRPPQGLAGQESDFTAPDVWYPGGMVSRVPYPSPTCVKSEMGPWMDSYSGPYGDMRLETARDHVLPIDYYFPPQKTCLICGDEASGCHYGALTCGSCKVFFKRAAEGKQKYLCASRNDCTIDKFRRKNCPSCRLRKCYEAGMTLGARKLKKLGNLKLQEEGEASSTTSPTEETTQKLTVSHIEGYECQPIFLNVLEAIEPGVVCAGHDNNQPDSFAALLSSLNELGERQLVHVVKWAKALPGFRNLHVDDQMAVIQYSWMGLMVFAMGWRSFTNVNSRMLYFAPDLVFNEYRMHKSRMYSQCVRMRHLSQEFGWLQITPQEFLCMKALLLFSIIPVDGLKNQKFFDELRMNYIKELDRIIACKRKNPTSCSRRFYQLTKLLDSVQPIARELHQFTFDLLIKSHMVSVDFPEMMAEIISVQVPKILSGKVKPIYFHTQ
How it was run: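 Androgen-driven proliferation in 22Rv1 cells is tracked as electrical impedance, taken 80 h after continuous exposure to compound (eight concentrations, 1:4 steps, maximum 100 uM final). Activity is fitted in the positive direction with DMSO as baseline.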

[5] = target: AR (gene 367) (UniProt P10275); experiment: ACEA_AR_antagonist_80hr: ACEA Biosciences xCELLigence Real-Time Cell Analysis on Androgen Receptor Antagonism for Proliferation (AID 2283787);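 note: 22Rv1 human prostate cancer cells with growth followed by electrical impedance; hits lower the impedance growth signal relative to DMSO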
How it was run: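 Growth-kinetic antagonist readout in 22Rv1 cells, taken 80 h after continuous compound exposure. Activity fitted as signal loss relative to DMSO negative control.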

[6] = system: frog Estrogen Receptor (ESR1), gene 398734; experiment: ATG_frER1_XSP1: Attagene TRANS-FACTORIAL Multi-Species (XSP1) HepG2 Assay for frog Estrogen Receptor (ESR1) (AID 2283777)
How it was run: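 Human hepatoma HepG2 cells carried transiently transfected multiplexed Gal4-driven reporters and were exposed to test chemicals for 24 hours. Transcripts were quantified by fluorescent RT-PCR with capillary electrophoresis, referenced to DMSO.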

[7] = system: zebrafish Estrogen Receptor (ESR2A), gene 317734; experiment: ATG_zfER2a_XSP1: Attagene TRANS-FACTORIAL Multi-Species (XSP1) HepG2 Assay for zebrafish Estrogen Receptor (ESR2A) (AID 2283778)
How it was run: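 Cells were transfected, dosed for 24 h, then total RNA was isolated. After oligo(dT) reverse transcription, reporter sequences were amplified, FAM-labelled by primer extension, digested with HpaI and sized by capillary electrophoresis; DMSO served as baseline.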

[8] = target: chicken Estrogen Receptor (ESR1), ESR1 (gene 396099) (UniProt P06212); experiment: ATG_chERa_XSP1: Attagene TRANS-FACTORIAL Multi-Species (XSP1) HepG2 Assay for chicken Estrogen Receptor (ESR1) (AID 2283779)
chicken Estrogen Receptor (ESR1), ESR1 (gene 396099), sequence (P06212 whole entry, looked up, the tested form may be a part): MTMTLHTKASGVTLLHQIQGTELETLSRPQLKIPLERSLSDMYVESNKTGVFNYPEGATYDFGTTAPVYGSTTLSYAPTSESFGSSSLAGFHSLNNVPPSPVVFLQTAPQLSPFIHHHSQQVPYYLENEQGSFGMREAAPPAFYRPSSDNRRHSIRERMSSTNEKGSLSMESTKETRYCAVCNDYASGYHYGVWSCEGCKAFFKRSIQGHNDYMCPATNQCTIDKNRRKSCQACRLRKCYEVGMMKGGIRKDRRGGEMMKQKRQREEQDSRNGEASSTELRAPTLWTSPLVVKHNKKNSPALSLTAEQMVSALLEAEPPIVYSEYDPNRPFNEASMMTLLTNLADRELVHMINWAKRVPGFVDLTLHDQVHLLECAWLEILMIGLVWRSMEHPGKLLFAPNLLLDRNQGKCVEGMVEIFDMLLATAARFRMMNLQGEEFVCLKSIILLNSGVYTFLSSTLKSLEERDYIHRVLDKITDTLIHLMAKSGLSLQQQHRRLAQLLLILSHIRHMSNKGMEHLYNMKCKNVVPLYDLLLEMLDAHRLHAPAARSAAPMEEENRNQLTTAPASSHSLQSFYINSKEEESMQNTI
How it was run: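 Human liver HepG2, transient MRTU transfection (NR-Gal4 chimeras, GAL4-UAS reporters); 24 h compound exposure; 3 nM 6-alpha-fluorotestosterone in medium. Total RNA → RT-PCR → 6-FAM primer extension → HpaI → CE. Positive direction vs DMSO baseline.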

[9] = system: turtle Estrogen Receptor (ESR1), gene 101933533; experiment: ATG_trERa_XSP1: Attagene TRANS-FACTORIAL Multi-Species (XSP1) HepG2 Assay for turtle Estrogen Receptor (ESR1) (AID 2283781)
How it was run: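 Activity was taken as gain of reporter transcript over DMSO controls. HepG2 cells carrying GAL4-UAS-driven reporters were exposed for 24 h before RNA was extracted and reporter sequences were measured by fluorescence after capillary separation.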

[10] = target: Estrogen receptor beta (Homo sapiens) (UniProt Q92731); experiment: ATG_hERb_XSP1: Attagene TRANS-FACTORIAL Multi-Species (XSP1) HepG2 Assay for human Estrogen Receptor (ESR2) (AID 2283788)
Estrogen receptor beta (Homo sapiens), sequence (Q92731 whole entry, looked up, the tested form may be a part): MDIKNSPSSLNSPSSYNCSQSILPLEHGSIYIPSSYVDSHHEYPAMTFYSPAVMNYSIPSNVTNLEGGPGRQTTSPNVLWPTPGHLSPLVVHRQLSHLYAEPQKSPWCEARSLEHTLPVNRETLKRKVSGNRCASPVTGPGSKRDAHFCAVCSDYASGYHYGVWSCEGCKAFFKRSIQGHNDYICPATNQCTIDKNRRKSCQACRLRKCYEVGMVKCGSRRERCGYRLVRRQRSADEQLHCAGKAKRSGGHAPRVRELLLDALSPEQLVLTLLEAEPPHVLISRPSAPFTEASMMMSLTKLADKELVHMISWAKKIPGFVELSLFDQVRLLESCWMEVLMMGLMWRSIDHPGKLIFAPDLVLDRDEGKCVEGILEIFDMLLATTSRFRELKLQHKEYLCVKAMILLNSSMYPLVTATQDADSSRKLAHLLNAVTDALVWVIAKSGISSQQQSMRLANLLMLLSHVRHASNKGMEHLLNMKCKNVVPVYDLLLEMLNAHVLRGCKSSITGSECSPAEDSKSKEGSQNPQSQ
How it was run: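 Measured endpoint is transcriptional gain of signal from a GAL4-UAS reporter controlled by chimeric ERβ in HepG2 liver cells. Exposure lasts 24 h alongside 3 nM 6-alpha-fluorotestosterone, with DMSO as negative control.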

[11] = ATG_M_06_XSP1: Attagene TRANS-FACTORIAL Multi-Species (XSP1) HepG2 Assay for M06 Transcription Factor (Internal Marker) (AID 2283790)
How it was run: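 Transfected HepG2 multi-reporter system treated 24 h in the presence of 3 nM 6-alpha-fluorotestosterone. The M06 internal marker transcript was quantified by RT-PCR with capillary electrophoresis as a background control, and gain of signal was scored versus DMSO.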

[12] = ATG_M_61_XSP1: Attagene TRANS-FACTORIAL Multi-Species (XSP1) HepG2 Assay for M61 Transcription Factor (Internal Marker) (AID 2283797)
How it was run: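 HepG2 cells transiently transfected with multiplexed GAL4-driven reporter units, dosed 24 h with 3 nM 6-alpha-fluorotestosterone present. Reporter mRNA quantified by RT-PCR, 6-FAM labelling, HpaI digestion and capillary electrophoresis; internal-marker background control, gain of signal versus DMSO.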

[13] = ATG_M_32_XSP1: Attagene TRANS-FACTORIAL Multi-Species (XSP1) HepG2 Assay for M32 Transcription Factor (Internal Marker) (AID 2283799)
How it was run: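 HepG2 cells transiently transfected with multi-species TRANS reporter units, dosed 24 h with 3 nM 6-alpha-fluorotestosterone present. Internal-marker reporter mRNA quantified by RT-PCR and capillary electrophoresis; positive-direction fit versus DMSO.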

[14] = target: Peroxisome proliferator-activated receptor gamma (Homo sapiens) (UniProt P37231); experiment: ATG_hPPARg_XSP1: Attagene TRANS-FACTORIAL Multi-Species (XSP1) HepG2 Assay for human Peroxisome Proliferator-activated Receptor gamma (PPARg) (AID 2283800)
Peroxisome proliferator-activated receptor gamma (Homo sapiens), sequence (P37231 whole entry, looked up, the tested form may be a part): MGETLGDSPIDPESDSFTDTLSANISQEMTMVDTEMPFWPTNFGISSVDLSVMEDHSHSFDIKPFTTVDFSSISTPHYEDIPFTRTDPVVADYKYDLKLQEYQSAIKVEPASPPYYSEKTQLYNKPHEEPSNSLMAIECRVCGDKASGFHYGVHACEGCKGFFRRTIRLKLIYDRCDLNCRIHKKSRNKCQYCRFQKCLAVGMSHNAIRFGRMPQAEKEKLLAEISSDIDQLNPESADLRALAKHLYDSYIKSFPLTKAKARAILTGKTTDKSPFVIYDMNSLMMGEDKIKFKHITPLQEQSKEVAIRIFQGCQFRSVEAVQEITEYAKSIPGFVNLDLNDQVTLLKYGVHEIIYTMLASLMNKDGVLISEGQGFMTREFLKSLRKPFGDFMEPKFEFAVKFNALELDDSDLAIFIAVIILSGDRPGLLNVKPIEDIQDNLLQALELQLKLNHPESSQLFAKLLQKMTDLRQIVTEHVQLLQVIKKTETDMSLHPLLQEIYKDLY
How it was run: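 HepG2 cells transiently transfected with GAL4-UAS reporter units carrying chimeric NR-Gal4 proteins; 3 nM 6-alpha-fluorotestosterone present. After 24 h dosing, reporter mRNA quantified by RT-PCR and capillary electrophoresis; gain of signal relative to DMSO.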

[15] = system: zebrafish Peroxisome Proliferator-activated Receptor gamma (PPARg), gene 557037; experiment: ATG_zfPPARg_XSP1: Attagene TRANS-FACTORIAL Multi-Species (XSP1) HepG2 Assay for zebrafish Peroxisome Proliferator-activated Receptor gamma (PPARg) (AID 2283801)
How it was run: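 HepG2 cells transiently transfected with GAL4-UAS reporter units including a zebrafish PPARg–GAL4 chimera, dosed 24 h with 3 nM 6-alpha-fluorotestosterone present. Reporter mRNA quantified by RT-PCR, FAM labelling, HpaI digestion and capillary electrophoresis; induction versus DMSO.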

[16] = target: mouse Peroxisome Proliferator-activated Receptor gamma (PPARg), Pparg (gene 19016) (UniProt P37238); experiment: ATG_mPPARg_XSP1: Attagene TRANS-FACTORIAL Multi-Species (XSP1) HepG2 Assay for mouse Peroxisome Proliferator-activated Receptor gamma (PPARg) (AID 2283802)
mouse Peroxisome Proliferator-activated Receptor gamma (PPARg), Pparg (gene 19016), sequence (P37238 whole entry, looked up, the tested form may be a part): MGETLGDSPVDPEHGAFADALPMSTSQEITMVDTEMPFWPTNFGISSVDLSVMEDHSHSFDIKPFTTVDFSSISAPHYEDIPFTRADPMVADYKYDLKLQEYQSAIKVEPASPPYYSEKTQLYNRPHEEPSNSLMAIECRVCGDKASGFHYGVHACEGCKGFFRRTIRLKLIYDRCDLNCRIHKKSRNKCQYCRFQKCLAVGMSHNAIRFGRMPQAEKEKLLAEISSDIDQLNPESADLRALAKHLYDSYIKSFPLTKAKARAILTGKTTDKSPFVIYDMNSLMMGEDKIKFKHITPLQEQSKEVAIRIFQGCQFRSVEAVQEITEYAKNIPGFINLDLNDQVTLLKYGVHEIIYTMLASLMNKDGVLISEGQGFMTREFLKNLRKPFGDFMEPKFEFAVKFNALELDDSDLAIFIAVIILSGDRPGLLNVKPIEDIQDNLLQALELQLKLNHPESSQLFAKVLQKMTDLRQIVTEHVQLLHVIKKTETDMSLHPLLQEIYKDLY
How it was run: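 HepG2 cells transiently transfected with GAL4-UAS reporter units driven by mouse PPARg–GAL4 chimera; 3 nM 6-alpha-fluorotestosterone present. After 24 h dosing, reporter mRNA quantified by RT-PCR, fluorescent labelling and capillary electrophoresis; gain of signal versus DMSO.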

[17] = target: GAL4 Transcription Factor (Internal Marker), GAL4 (gene 855828) (UniProt P04386); experiment: ATG_GAL4_XSP1: Attagene TRANS-FACTORIAL Multi-Species (XSP1) HepG2 Assay for GAL4 Transcription Factor (Internal Marker) (AID 2283789)
GAL4 Transcription Factor (Internal Marker), GAL4 (gene 855828), sequence (P04386 whole entry, looked up, the tested form may be a part): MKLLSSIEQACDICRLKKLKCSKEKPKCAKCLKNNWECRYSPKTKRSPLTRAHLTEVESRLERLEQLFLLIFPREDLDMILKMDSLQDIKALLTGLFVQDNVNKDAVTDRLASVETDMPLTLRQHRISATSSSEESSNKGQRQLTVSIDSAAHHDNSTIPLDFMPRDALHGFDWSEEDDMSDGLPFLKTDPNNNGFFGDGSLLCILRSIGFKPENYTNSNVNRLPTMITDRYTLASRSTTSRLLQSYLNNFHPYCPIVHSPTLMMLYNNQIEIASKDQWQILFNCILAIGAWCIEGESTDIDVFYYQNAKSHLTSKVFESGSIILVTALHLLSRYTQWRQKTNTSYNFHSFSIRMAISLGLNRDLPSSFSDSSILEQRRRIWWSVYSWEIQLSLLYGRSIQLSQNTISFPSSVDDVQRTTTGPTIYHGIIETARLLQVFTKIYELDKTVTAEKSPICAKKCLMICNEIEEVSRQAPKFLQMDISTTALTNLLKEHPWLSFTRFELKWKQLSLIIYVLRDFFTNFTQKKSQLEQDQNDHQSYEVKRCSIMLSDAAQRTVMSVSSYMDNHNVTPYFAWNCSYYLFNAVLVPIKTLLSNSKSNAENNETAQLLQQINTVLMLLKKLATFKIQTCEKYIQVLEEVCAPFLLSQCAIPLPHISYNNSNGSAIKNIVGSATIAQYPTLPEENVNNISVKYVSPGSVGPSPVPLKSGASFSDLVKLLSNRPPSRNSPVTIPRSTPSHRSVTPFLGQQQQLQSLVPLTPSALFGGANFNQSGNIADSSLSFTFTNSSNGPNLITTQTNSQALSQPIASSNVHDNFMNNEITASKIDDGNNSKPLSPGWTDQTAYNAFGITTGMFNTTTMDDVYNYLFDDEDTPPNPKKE
How it was run: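 HepG2 cells transiently transfected with multiplexed GAL4-UAS reporter units were exposed for 24 h with 3 nM 6-alpha-fluorotestosterone present. Reporter mRNA was quantified by RT-PCR, FAM labelling, HpaI digestion and capillary electrophoresis; background-control readout, gain-of-signal versus DMSO.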

[18] = ATG_M_19_XSP1: Attagene TRANS-FACTORIAL Multi-Species (XSP1) HepG2 Assay for M19 Transcription Factor (Internal Marker) (AID 2283798)
How it was run: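 HepG2 cells transiently transfected with multiplexed GAL4-UAS reporter units, dosed 24 h with 3 nM 6-alpha-fluorotestosterone present for partial AR stimulation. Reporter mRNA measured by RT-PCR with capillary electrophoresis; gain-of-signal fitted relative to DMSO.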

[19] = system: turtle Androgen Receptor (AR), gene 101947425; experiment: ATG_trAR_XSP1: Attagene TRANS-FACTORIAL Multi-Species (XSP1) HepG2 Assay for turtle Androgen Receptor (AR) (AID 2283786)
How it was run: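 HepG2 cells transiently transfected with a turtle AR–GAL4 chimera and GAL4-UAS reporter, co-treated with 3 nM 6-alpha-fluorotestosterone for partial stimulation. Reporter mRNA is quantified at 24 h by RT-PCR and capillary electrophoresis, gain-of-signal versus DMSO.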

[20] = STM_H9_NormalizedViability: Cytotoxicity Assessment at 120 hours in the Stemina devTOX quickPredict H9 human embryonic stem cell (hESC)-based Assay (AID 2283784)
How it was run: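 Undifferentiated H9 hESCs kept pluripotent were exposed to compound, with media and chemical replaced every 24h. CellTiter-Fluor protease-substrate fluorescence was background-corrected and normalized per plate to the 0.1% DMSO vehicle; signal loss indicates reduced viability.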

Measured: AC50

CCCCSP(=O)(SCCCC)SCCCC
active: [1] 78.1 µM | [2] 67.1 µM | [3] 71.4 µM

CNC(=O)ON=C(SC)C(=O)N(C)C
active: [3] 65.5 µM
inactive: [1] | [2] | [4] | [5]

S=C1NCCN1
inactive: [1] | [2] | [3]

CC[C@H](C)[C@H]1O[C@]2(C=C[C@@H]1C)C[C@@H]1C[C@@H](C/C=C(\C)[C@@H](O[C@H]3C[C@H](OC)[C@@H](O[C@H]4C[C@H](OC)[C@@H](NC)[C@H](C)O4)[C@H](C)O3)[C@@H](C)/C=C/C=C3\CO[C@@H]4[C@H](O)C(C)=C[C@@H](C(=O)O1)[C@]34O)O2
active: [1] 0.874 µM | [2] 1.34 µM | [3] 1.82 µM

CCc1cccc(C)c1N(C(=O)CCl)C(C)COC (configuration not stated)
inactive: [1] | [2] | [7] | [3] | [11] | [12] | [13] | [15]
active: [6] 3.42 µM | [8] 9.46 µM | [9] 17.4 µM | [10] 4.14 µM | [14] 5.37 µM | [16] 25.5 µM

CCCOCC(=Nc1ccc(Cl)cc1C(F)(F)F)n1ccnc1
inactive: [8] | [17] | [18] | [13] | [15]
active: [1] 22.7 µM | [2] 6 µM | [3] 23.1 µM | [14] 0.985 µM | [16] 0.674 µM

COP(=O)(OC)OC(Br)C(Cl)(Cl)Br (configuration not stated)
inactive: [4]
active: [1] 75.1 µM | [2] 61.3 µM | [3] 30.7 µM | [5] 69.5 µM

CC(=NC#N)N(C)Cc1ccc(Cl)nc1
inactive: [1] | [2] | [3]

C#CC(C)(C)NC(=O)c1cc(Cl)cc(Cl)c1
active: [2] 26.4 µM | [8] 50 µM | [9] 64.3 µM
inactive: [1] | [6] | [7] | [19] | [11] | [12]

CCOP(=S)(Oc1cnc(C(C)(C)C)nc1)OC(C)C (configuration not stated)
active: [1] 46.3 µM | [2] 50 µM | [3] 81.4 µM

CSc1nc(NC(C)C)nc(NC(C)C)n1
inactive: [1] | [2] | [3] | [20]
